Shown are actives, neighbours in structure and some others; about 8.2% of the full set was active somewhere.
SW480 rereplic: A quantitative high throughput screen for small molecules that induce DNA re-replication in SW480 colon adenocarcinoma cells | SW480 DNA re-replication, Hoechst DNA content imaging, 48 h | Potency, µM (doses to about 46.1 µM), for inactives: at the highest dose re-replication activation, actives largely listed as activators | hit rate 1.8% among 340,000 | AID 624297, 2012; note: % of control where 0% means no effect; nearly all actives have a fitted effect of over 55% in size
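Quantitative HTS format with DMSO vehicle controls; 48 hr drug incubation at 37 C, then 40 min Hoechst staining and scanning imager measurement at 405 nm excitation.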
ELG1 repair inh: qHTS screen for small molecules that inhibit ELG1-dependent DNA repair in human embryonic kidney (HEK293T) cells expressing luciferase-tagged ELG1. HEK293T ELG1-luciferase reporter, luminescence, 16 h; DNA damage induced by 5-fluorouridine. Potency, µM (doses to about 46.1 µM), inactives show at the top dose activity change, negative = inhibition, most hits filed as inhibitors. hit rate 2.3% among 330,000; note: % is set by controls: 0 for no effect and ±100 for the full control effect; nearly all actives have a fitted effect of over 55% in size
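Luminescence from the luciferase reporter, measured 30 min after ONE-Glo reagent at room temperature, was the read-out. Beforehand, 2,000 cells per well were exposed for 16 hr at 37 °C to 5-fluorouridine together with compound or vehicle.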
MCF10A rerep: A quantitative high throughput screen for small molecules that induce DNA re-replication in MCF 10a normal breast cells | MCF 10A DNA re-replication, Hoechst nuclear intensity, 48 h | Potency, µM (titrated, usually from 46.1 µM), for inactives: at the top dose activity, positive = re-replication, actives largely listed as activators | hit rate 2.9% among 350,000; note: % of control where 0% means no effect; nearly all actives have a fitted effect of over 50% in size
KB-V1 cytotox: qHTS assay for MDR1-selective chemotherapeutics: Primary screen using the drug-selected MDR subline cells KB-V1. KB-V1 MDR cells viability, CellTiter-Glo, 72 h. Potency, µM (top dose mostly 46.1 µM), actives largely listed as cytotoxic. hit rate 3.4% among 400,000. AID 1347076, 2019; note: % is set by controls: 0 for no effect and ±100 for the full control effect; nearly all actives have a fitted effect of over 60% in size
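Cytotoxicity via CellTiter-Glo luminescence after 72 h compound exposure at 37 degrees C. Cells: drug-selected KB-V1 line, DMEM phenol-red free plus 10% FBS. Compounds tested at multiple concentrations; normalized data fitted to concentration-effect curves.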
KB-3-1 tox: qHTS assay for MDR1-selective chemotherapeutics: Primary screen using the parental adenocarcinoma cell KB-3-1; hit rate 1.4% among 400,000; KB-3-1 viability, CellTiter-Glo ATP luminescence, 72 h; Potency, µM (highest dose often 46.1 µM), usual class: cytotoxic; note: % is set by controls: 0 for no effect and ±100 for the full control effect; nearly all actives have a fitted effect of over 60% in size
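Cytotoxicity in the drug-sensitive parental line KB-3-1 was scored as loss of CellTiter-Glo luminescence following 72 h incubation with compound. Values come from curve fitting of normalized concentration-response data.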
The depositor's hits bear a star; i = inactive; ? = inconclusive; . = no result shown. Calls come from the whole dose curve; as a rule, active = well fitted curve in the direction sought with a large enough effect; inconclusive = small, poorly fitted or top-dose-only effect, or another doubt; inactive = no such curve, though single readings can be large; an effect the other way counts as inactive or inconclusive. Potency is the fitted concentration of half-maximal effect.

SMILES	SW480 rereplic	ELG1 repair inh	MCF10A rerep	KB-V1 cytotox	KB-3-1 tox
COc1ccc(OC)c2c(/C=C/c3c(C)[nH]c4ccccc34)ccnc12	.	.	.	21µM*	?
CCNC(=O)COc1ccc(/C=C2\COc3ccccc3C2=O)cc1OC	?	?	?	i	i
CCCS(=O)(=O)Nc1cccc(-c2ccc3nnc(C)n3n2)c1	18µM*	?	-4%	i	i
CCOc1ccc(OCc2ccc(C(=O)NCc3ccncc3)o2)cc1	-2%	0%	18µM*	?	i
CCOc1ccc(NC(=NCc2ccc3c(c2)OCO3)SC2CC(=O)N(c3ccc(OCC)cc3)C2=O)cc1 (stereo not drawn)	16%	?	21µM*	?	i
CCOc1ccc2[nH]c3c(NCCC(C)C)ncnc3c2c1	?	?	12µM*	i	?
CC(=O)Nc1ccc(S(=O)(=O)NC2CC(=O)N(c3ccc(C)cc3)C2)cc1 (stereo not drawn)	6.5µM*	7%	-15%	i	i
CC(=O)N1CCc2cc(S(=O)(=O)NC(Cc3ccccc3)C(=O)Nc3cccc(C)c3)ccc21 (stereo not drawn)	.	.	.	?	i
CC(C)Cc1nc(SCC(=O)N2CCCCC2)c2c(=O)n(C)c(=O)n(C)c2n1	3%	10%	-1%	i	i
NC(=O)c1cc([N+](=O)[O-])ccc1NCc1cccc2ccccc12	-31%	0%	?	?	i
CC(C)(C)N(Cc1ccc2c(c1)OCO2)C(=O)/C=C\S(=O)c1ccccc1 (stereo not drawn)	9.2µM*	.	10µM*	i	?
Cc1cc(NC(=O)CCCC(=O)N(c2ccccc2)C(C(=O)NC2CCCCC2)c2cccs2)no1 (stereo not drawn)	2%	-20%	-1%	2.1µM*	i
CCOC(=O)c1ccc(NC(=O)COc2ccc(CNCCO)cc2OCC)cc1	-1%	-3%	0%	i	i
CCCOc1ccc(/C=C/C(=O)Nc2sc(C)c(C)c2C(=O)OCC)cc1OC	.	.	.	i	i
O=C(N/N=C/c1ccccc1Br)c1cccc(S(=O)(=O)N2CCOCC2)c1	6%	?	10%	i	i
COc1ccc(NC(=O)CSCc2cc(=O)n3nc(C4CC4)sc3n2)cc1	-2%	?	-3%	?	i
COC(=O)c1ccc(C(=O)OC)c(NC(=S)N2CC(C)CC(C)C2)c1 (stereo not drawn)	-54%	0%	-67%	15µM*	i
COC(=O)c1ccc(Oc2nc(Nc3ccccc3)nc(N(C)C)n2)cc1	13%	?	?	15µM*	i
Cc1ccc(OCC(=O)Nn2c(C)nc3ccccc3c2=O)c(C(C)C)c1	-3%	?	-1%	18µM*	i
O=c1[nH]c(Sc2ccc([N+](=O)[O-])cc2[N+](=O)[O-])nc2ccccc12	?	.	6.5µM*	?	i
COc1ccc2sc(-c3ccc(N(C)C)cc3)c(C#CC(C)(C)O)c2c1	2.1µM*	0%	12%	i	i
NC(=O)C1CCN(c2oc(/C=C/c3ccccc3)nc2S(=O)(=O)c2ccccc2)CC1	?	-19%	13%	i	i
COC(=O)c1sc(S(=O)(=O)NCC(=O)O)c(C(=O)OC)c1C	-2%	3%	2%	?	i
O=C1CSC2(C(=O)N(Cc3ccccc3)c3ccccc32)N1c1ccc(Cl)cc1 (stereo not drawn)	.	.	.	i	?
O=C(CC(=O)c1ccncc1)c1ccccc1	-7%	.	-3%	18µM*	i
SMILES	SW480 rereplic	ELG1 repair inh	MCF10A rerep	KB-V1 cytotox	KB-3-1 tox
O=C(CSc1ccc2c(c1)OCCO2)NC(=O)NC1CCCC1	-6%	0.73µM*	5%	?	i
CC1(C)CC(=O)C=C(c2ccccc2-c2ccc3cc[nH]c3c2)C1=O	.	.	.	?	i
Cc1csc(C)[n+]1CCC1CCCCC1	.	.	.	i	?
Cc1ccc(-c2nnc(N3CCN(C(=O)CN4CCOCC4)CC3)c3ccccc23)cc1	1%	-19%	8%	13µM*	i
COc1cccc(CN2CCC2(C)C(=O)Nc2cccc(Oc3ccccc3)c2)c1F (stereo not drawn)	.	.	.	7.3µM*	?
COc1ccc(NC(=O)CSc2n[nH]c(-c3ccccc3)n2)cc1S(N)(=O)=O	0%	24%	-1%	i	i
O=C(CSc1nnc(Cc2ccccc2)o1)Nc1ccccc1	-2%	4%	0%	i	i
CC(C)CSC1=NSC2=NC(=O)/C(=C\c3coc4ccccc4c3=O)C(=N)N12	-9%	-1%	21µM*	i	i
FC(F)(F)c1cc(Oc2ccc(Cl)cc2)nc(-c2ccccn2)n1	2%	-10%	0%	?	i
Nc1c(NC2CCCCC2)c2ccccc2oc1=O	2%	-18%	2%	16µM*	i
C[C@H](CO)N1C[C@H](C)[C@@H](CN(C)C(=O)OCc2ccccc2)OCc2cn(nn2)CCCC1=O	.	.	.	i	i
COC(=O)c1cc(CSc2nnc(NC3CCCCC3)s2)oc1C	-1%	-22%	25%	21µM*	?
COc1ccc(NC(=O)CCSc2nc(-c3ccco3)cc(C(F)(F)F)n2)cc1OC	.	.	.	i	i
O=C(c1ccc(-c2ccccc2)cc1)c1ccccc1C(=O)N1CCOCC1	-20%	-4%	7%	21µM*	i
CCOC(=O)c1ccc(NC(=O)Nc2ccc(Cl)cn2)cc1	16%	0%	0%	i	i
O=C(Nc1ccc2oc(-c3cc(Br)ccc3Cl)nc2c1)c1ccc2ccccc2c1	.	.	.	i	i
COc1ccc(NC(=O)Cc2ccc(C)cc2)cc1S(=O)(=O)N1CCCCC1	-5%	?	-2%	?	i
Cc1cc(/C=N/Nc2nc(N3CCOCC3)nc(N3CCOCC3)n2)c(C)n1-c1ccccc1	0%	7.3µM*	14%	i	i
CC(=O)c1ccc2c(c1)C1C=CCC1C(C(=O)O)N2 (stereo not drawn)	-12%	10%	-7%	i	i
